Experimental findings from PubChem BioAssay (NCI) are described below.

A short description of this assay: NCI Yeast Anticancer Drug Screen. Data for the rad14 strain (AID 159).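 Further: 0% = growth of vehicle-treated control cultures.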 The conditions noted are these: S. cerevisiae rad14 strain growth inhibition, hits give high values. The method, then: Growth inhibition of yeast strains with defined genetic alterations is measured as a screen for potential anti-cancer activity. Selected strains with alterations in DNA damage repair or cell cycle control were exposed to compounds and growth inhibition was measured relative to vehicle treated controls. The strain used in this assay is rad14

This is part of a sample that, as a whole, favours compounds with a hit. Of some 79,000 tested, about 15% had one in any assay. A number with no mark means an inactive call. Activity calls are given as the source filed them. No stated cut-off is given here; in the data, active means growth inhibition above about 70%; inactive means the rest.

For `CCOC(=O)c1csc(Br)n1`, the growth inhibition reads like this: (at 1.2 µM) 0%; (at 3.7 µM) 2%; (at 11.0 µM) -2%; (at 33.0 µM) -4%; (at 100.0 µM) -8%.

Turning to `CC(=O)O[C@H]1C(=O)[C@@]2(C)[C@H]([C@H](OC(=O)c3ccccc3)[C@]3(O)C[C@H](OC(=O)[C@H](O)[C@@H](NC(=O)c4ccccc4)c4ccccc4)C(C)=C1C3(C)C)[C@]1(OC(C)=O)CO[C@@H]1C[C@@H]2O`, the growth inhibition is -1% (at 1.2 µM); -2% (at 3.7 µM); 1% (at 11.0 µM); -2% (at 33.0 µM); -5% (at 100.0 µM).

On to `Cn1ncc2cc3c(Nc4ccc(Cl)cc4)cccc3nc21`, for which the growth inhibition (at 1.2 µM) was -2%; the growth inhibition (at 3.7 µM) was -2%; the growth inhibition (at 11.0 µM) is -3%; the growth inhibition (at 33.0 µM) is -3%; the growth inhibition (at 100.0 µM) was 29%.

In the case of `CCCCCC#CCOC(=O)C(=[N+]=[N-])P(=O)(c1ccccc1)c1ccccc1`, the growth inhibition was -11% (at 1.2 µM); -6% (at 3.7 µM); -9% (at 11.0 µM); -6% (at 33.0 µM); 94% (active) (at 100.0 µM).

For the molecule `c1ccc2c(c1)ccc1c3ccncc3ccc21`, the growth inhibition was 9% (at 1.2 µM); 15% (at 3.7 µM); 90% (active) (at 11.0 µM); 99% (active) (at 33.0 µM); 96% (active) (at 100.0 µM).

With `O=C(NCCCCCN1CCC2(CCCCC2)CC1)C(C1CCCCC1)C1CCCCC1`, the growth inhibition runs as follows: (at 1.2 µM) 11%; (at 3.7 µM) 49%; (at 11.0 µM) 98% (active); (at 33.0 µM) 99% (active); (at 100.0 µM) 99% (active).

Take `O=c1[nH]cc(/C=N\Nc2ccccc2)c(=O)[nH]1`: the growth inhibition was -1% (at 1.2 µM); 1% (at 3.7 µM); 12% (at 11.0 µM); 15% (at 33.0 µM); 10% (at 100.0 µM).

For `CCOC(=O)C1=C(C)NC(C)=C(C(=O)OCC)C1c1ccc(C)cc1`, the growth inhibition is 17% (at 1.2 µM); 14% (at 3.7 µM); 69% (at 11.0 µM); 96% (active) (at 33.0 µM); 93% (active) (at 100.0 µM).
